SMILES strings stand for the structures. The campaign covered roughly 2,100 compounds. About 760 (36%) were called active.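 How the source made its calls: active means thallium-flux fluorescence traces judged by eye to show enhanced or reduced glutamate response, manual score 1 or -1, so both directions (some results past the limit were not filed as active); inactive means the rest, including fluorescent or raised-baseline compounds.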 These entries were drawn from the full list.

This assay in a line: thallium influx changes without GIRK channels – cell-based, HEK-293 rmGlu8, no GIRK, thallium flux, counter-screen for GIRK activator project, confirmation (AID 623868).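 Further: extra codes mark interference with 3 for fluorescent and 4 for baseline rise.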 The settings on record: thallium flux fluorescence, at 10 µM, actives lie on both sides, codes: 1 enhancer, -1 blocker, 0 none, thallium stimulus containing EC20 glutamate. For orientation: The purpose of a counterscreen is to sort out artefacts and off-target activity.
Turning to `COc1ccc(NC2=NC(=S)N(c3ccccc3C)C23CCCCC3)cc1`, the manual score is 1 (active).

Consider `CN1C2C=C3C(C#N)=C(N)C(C#N)(C#N)[C@@H](c4ccsc4)[C@@H]3C1CC2` (some centres not stated), for which the manual score is 0 (inactive).

In the case of `O=C(Nc1nc(-c2ccccc2)c(-c2ccccc2)o1)c1ccc(F)cc1`, the manual score was 1 (active).

For `CCN(CC)S(=O)(=O)c1cccc(-c2n[nH]c(=S)n2/N=C/c2ccc(C(=O)OC)cc2)c1`, the manual score is 1 (active).

As to `N#Cc1ccsc1NC(=O)CN1CCN(c2ccc(O)cc2)CC1`, the manual score was 0 (inactive).

As for `CSc1ccccc1NC(=O)Nc1ccc(Cl)cc1`, the manual score was 0 (inactive).

Consider `O=c1[nH]c2ccccc2n1CCC1CCCCC1`, for which the manual score is 0 (inactive).

For the molecule `O=C(CC(=O)c1ccccc1O)c1cccc(F)c1`, the manual score was 1 (active).

Take `CC1CCCCC1n1c(=S)[nH]c2ccccc2c1=O` (configuration not stated): the manual score is 1 (active).

For `COc1cccc(NC(=O)CSc2nnc(-c3ccoc3C)n2-c2ccccc2)c1`, the manual score is 0 (inactive).

For `CCC(=O)N1c2ccc(C)cc2C2=NNC(=S)NC21O` (configuration not stated), the manual score was 1 (active).

In the case of `O=S(=O)(Cc1ccccc1)N1CCc2ccccc21`, the manual score was 3 (inactive).

On to `Cc1ccc(N2C=Nc3ccc(C)c4nc(C)cc2c34)cc1`, for which the manual score was -1 (active).

Consider `CCNC(=S)N/N=C/c1c(Cl)cccc1Cl`, for which the manual score was 1 (active).

As for `CCC(C(=O)OCC(=O)Nc1ccc(Cl)c(S(=O)(=O)N(C)C)c1)c1ccccc1` (configuration not stated), the manual score is 0 (inactive).

With `C=CCn1c(=O)c2c(C)c(C)sc2n2c(Nc3ccc(OC)cc3)nnc12`, the manual score was -1 (active).

With `CCCCc1ccc(NC(=S)Nc2cccnc2)cc1`, the manual score was 0 (inactive).

For the molecule `Cc1ccc(Cn2c(SCC(=O)N3CC(=O)Nc4ccccc43)nc3ccccc3c2=O)cc1`, the manual score was 1 (active).

As for `CCc1nc(N2CCOCC2)c(C#N)c2c1CCCC2`, the manual score is 0 (inactive).

Regarding `CC1Cc2nc(SCC(=O)Nc3nc4ccccc4s3)n(C)c(=O)c2S1` (configuration not stated), the manual score is -1 (active).

Consider `Cc1cccc(N2C(=O)CS/C2=N\NC(=O)c2ccc(Cl)cc2)c1C`, for which the manual score is 1 (active).

With `S=C(Nc1cccc(Br)c1)c1ccccc1`, the manual score was 0 (inactive).

Turning to `CCC(C)c1ccc(NC(=S)Nc2ccc(OC)c(OC)c2)cc1` (configuration not stated), the manual score is 0 (inactive).

With `CCOC(=O)C(Cc1ccccc1)NC(=O)Cn1nnc(-c2ccccc2)n1` (configuration not stated), the manual score is 0 (inactive).

In the case of `S=C(NCc1ccc(Cl)cc1Cl)Nc1ccccc1`, the manual score was 0 (inactive).

For the molecule `CCN(C(=O)CSc1nc2ccccc2n1CCc1ccccc1)C1CCS(=O)(=O)C1` (configuration not stated), the manual score was 0 (inactive).

Turning to `O=C(Nc1nc(-c2ccccn2)cs1)c1ccc(Br)s1`, the manual score was 1 (active).

For the molecule `CCOC(=O)N1CCN(c2c(F)cc3[nH]c(=S)[nH]c3c2Br)CC1`, the manual score was 0 (inactive).

`O=C(Nc1ccc(SC(F)F)cc1)C12CCC(CC1)C2`: the manual score was 0 (inactive).

On to `CC(C)C(=O)OCC(=O)Nc1ccc(N=Nc2ccccc2)cc1`, for which the manual score is 0 (inactive).

For `CN(c1ccccc1C(=O)Nc1ccccc1C(=O)NCc1ccco1)S(C)(=O)=O`, the manual score is 0 (inactive).

Regarding `CCOC(=O)c1ccccc1NC(=O)CSc1nnc(COc2ccccc2C)n1C`, the manual score was -1 (active).

In the case of `CCOC(=O)c1c(NS(=O)(=O)c2ccc(Br)cc2)sc2c1CCC2`, the manual score is 1 (active).

Take `S=C(Nc1ccccc1Oc1ccccc1)Nc1cccc(Cl)c1Cl`: the manual score was 1 (active).

Take `O=C(CN1CCN(Cc2ccccc2)CC1)Nc1cccc(C(F)(F)F)c1`: the manual score is 0 (inactive).

Turning to `N=c1c2c(-c3ccccc3)c(-c3ccccc3)n(Cc3ccccc3)c2ncn1CCCO`, the manual score is 0 (inactive).

As for `O=C1NC(=S)/C(=C\c2ccc(-c3ccccc3Cl)o2)S1`, the manual score is 3 (inactive).

With `COC(=O)C1=NN(C(=O)c2ccc(C)cc2)C(O)(c2ccc(Cl)cc2)C1` (configuration not stated), the manual score is 1 (active).

As for `Cc1ccc(OCC(=O)NC(=S)Nc2cccc(C)n2)cc1`, the manual score is 1 (active).

Turning to `COC(=O)CSc1nc2ncccc2[nH]1`, the manual score is 0 (inactive).

For `CN1C=CC2=C(C#N)C(N)C(C#N)(C#N)C(c3ccccc3)C2C1` (configuration not stated), the manual score is 3 (inactive).

For the molecule `CCN(c1ccc2c(c1)OCO2)S(=O)(=O)c1cc(Br)cc2c1N(C(=O)C1CC1)CC2`, the manual score is 0 (inactive).

For `CCN(C(=O)COc1cc(=O)n(CC)c2ccccc12)c1cc(Cl)ccc1OC`, the manual score is 0 (inactive).

With `O=c1cc(CN2CCOCC2)nc(C2CC2)[nH]1`, the manual score was 0 (inactive).

With `C=CCNC(=S)NNC(=O)COc1ccc(Cl)cc1Cl`, the manual score is 0.5 (inactive).

For the molecule `CCOC(=O)CSc1nnc(-c2ccccc2OC)o1`, the manual score was -1 (active).

Turning to `CCOC(=O)C1(C(C)(C)CC)CC(CSc2nc3ccccc3[nH]2)OC1=O` (configuration not stated), the manual score is 0 (inactive).

Regarding `CCOc1ccc(Nc2ncnc(N)n2)cc1`, the manual score is 0 (inactive).

`O=c1c2cc(N3CCOCC3)ccc2[nH]c(=S)n1Cc1ccc(Cl)cc1`: the manual score was 0 (inactive).

In the case of `CCNC(=S)N/N=C1\CCCCc2ccccc21`, the manual score was 0.5 (inactive).

Take `COc1cccc(NC(=O)COc2ccc(C)cc2)c1`: the manual score is 0 (inactive).

`CCCCN(CCCC)C(=S)NC(=O)C(C)(C)C`: the manual score was 1 (active).

On to `O=C(Nc1nnc(-c2ccccc2Cl)o1)c1nc2ccccc2s1`, for which the manual score is 1 (active).

In the case of `O=C(Nc1nnc(-c2ccc3c(c2)CCCC3)o1)C1COc2ccccc2O1` (configuration not stated), the manual score is 1 (active).

For `NC(=O)SCC(=O)Nc1ccc(Cl)cc1`, the manual score is 0 (inactive).

Regarding `COc1cccc(NC(=O)Cn2cc3c(n2)CCCCC3)c1`, the manual score is 0 (inactive).

As for `CCOC(=O)c1c(C)c(C(=O)N2CCc3ccccc3C2)c(C)n1CC`, the manual score was 0 (inactive).

In the case of `COc1ccc(-c2nnc3sc(C4CCCCC4)nn23)cc1OC`, the manual score is -0.5 (inactive).

With `CC(C)(C)c1nn(-c2ccccc2)c2[nH]c(=O)c(CNCc3ccc4c(c3)OCO4)cc12`, the manual score was -1 (active).

Turning to `Cc1ccc(-n2c(CSc3nc(C)cc(C)n3)nnc2SCC(=O)NCc2ccco2)cc1`, the manual score is 0 (inactive).

Consider `COCCn1c(=S)[nH]c2cc(C(=O)N3CCN(c4ccc(F)cc4)CC3)ccc2c1=O`, for which the manual score is 0 (inactive).

For `O=C1c2ccccc2NC(c2ccc(-c3cccc(Cl)c3)o2)N1O` (configuration not stated), the manual score is 1 (active).

Consider `CSC(=O)NC12CC3CC(CC(C)(C3)C1)C2`, for which the manual score was 0 (inactive).

On to `Cc1cccc(-n2ncc3c(NCCc4ccc(S(N)(=O)=O)cc4)ncnc32)c1`, for which the manual score is 0 (inactive).

On to `CC1CCCC(NC(=S)NC(=O)c2cncc(Br)c2)C1C` (configuration not stated), for which the manual score was 1 (active).

Turning to `Cn1c(SCC(=O)N2c3ccccc3CCc3ccccc32)nnc1-c1ccc(O)cc1`, the manual score was 0 (inactive).

With `CCCn1c(O)c(N=NC(=O)c2ccco2)c2ccccc21`, the manual score was 1 (active).

With `CC(C)c1nc(N2CCOCC2)c(C#N)c2c1CCCC2`, the manual score is 0 (inactive).

As to `CCCCn1c(N)c(C(=S)NC(=O)CC(C)(C)C)c(=O)n(C)c1=O`, the manual score was 1 (active).

Take `CCc1nc(SCC(=O)N2CC(=O)Nc3ccccc32)c2c(C)c(C)sc2n1`: the manual score is 1 (active).

As to `O=C1c2ccccc2C(Nc2ccc3c(c2)OCCO3)N1Cc1ccccc1` (configuration not stated), the manual score was 0 (inactive).

In the case of `CC(C)N(C(=O)CN(C#N)c1nc(N(C)C)nc(N(C)C)n1)c1ccccc1`, the manual score is 0 (inactive).

For `c1ccc(-c2nnc3n2NC(c2ccc4c(c2)OCO4)S3)cc1` (configuration not stated), the manual score was 1 (active).

As to `Cc1cc(NC(=O)c2c(F)cccc2Cl)n(-c2nc3ccccc3[nH]2)n1`, the manual score was 0 (inactive).

On to `Cc1ccccc1C(=O)N/N=C/c1ccc([N+](=O)[O-])s1`, for which the manual score is 0 (inactive).

Consider `Oc1c(N=Nc2ccccn2)ccc2ccccc12`, for which the manual score was 1 (active).

Consider `O=C(Nc1cccc(S(=O)(=O)c2cccc(NC(=O)C3CC3)c2)c1)C1CC1`, for which the manual score is 0.5 (inactive).

For the molecule `O=C(COc1ccccc1)NC(=S)Nc1ccc2c3c(cccc13)CC2`, the manual score is 1 (active).

As to `Cc1ccc(-c2c(C)sc(NC(=O)C3C4CCC(O4)C3C(=O)O)c2C(=O)OC(C)C)cc1` (configuration not stated), the manual score is 0 (inactive).

Take `CCc1c(O)nc(SCC(=O)Nc2ccc(OC)cc2)n(C2CCCCC2)c1=O`: the manual score is 0 (inactive).

On to `CCOC(=O)Cc1csc(NC(=S)NC(=O)c2ccccc2)n1`, for which the manual score is 1 (active).

With `O=C(NC(=S)Nc1ccccn1)c1ccco1`, the manual score was 1 (active).

For `CC1(C)CC(=O)c2c(noc2-c2ccccc2)C1`, the manual score was 0 (inactive).

`CN1CCN(c2ccccc2NS(=O)(=O)c2ccc3c(c2)CCN3C(=O)C2CCC2)CC1`: the manual score was 0 (inactive).

Regarding `CC(C)CC(=O)NC(=S)Nc1nc(-c2cccc3ccccc23)cs1`, the manual score was 0 (inactive).

With `CCn1c(=O)c(C(=O)NCCCO)c(O)c2ccccc21`, the manual score is 0 (inactive).

For `O=C(C1CCCN1S(=O)(=O)c1cccc2cccnc12)N1CCc2ccccc21` (configuration not stated), the manual score was 0 (inactive).

In the case of `O=C(NCCSc1c[nH]c2ccccc12)c1ccco1`, the manual score is 0 (inactive).

In the case of `CCOC(=O)c1sc2ncnc(NCc3ccco3)c2c1C`, the manual score was 1 (active).

For the molecule `COc1cc(OC)cc(C(=O)Nc2nc(-c3ccccc3)c(-c3ccccc3)o2)c1`, the manual score is 1 (active).

Turning to `CCOC(=O)C1CCCN(C(=O)c2cc(-c3ccccc3)on2)C1` (configuration not stated), the manual score is 0 (inactive).

Regarding `Cc1cccc(N=C2NC(=O)/C(=C/C=C/c3ccco3)S2)c1C`, the manual score is 1 (active).

For `CC1(C)Cc2c(ccc3ccccc23)-c2nnc(-c3cccnc3)n21`, the manual score was 0 (inactive).

With `Cc1ccc(N=Cc2cc3c(cc2O)OC(N)=C(C#N)C3c2ccccc2)cc1` (configuration not stated), the manual score is -1 (active).

For `O=C(CSc1nc(O)cc(=O)n1-c1ccccc1)N1CCCCC1`, the manual score is 2 (inactive).

On to `CCOC(=O)CSc1cc(CSc2ccccc2)nc(-c2ccccc2)n1`, for which the manual score is 0 (inactive).

On to `O=c1c2c3c(sc2nc2n1CCCCC2)CCCCC3`, for which the manual score is 0 (inactive).

Regarding `CCNC(=S)Nc1scc(-c2ccccc2)c1C(=O)OCC`, the manual score was 1 (active).

In the case of `O=C(NCCN1CCN(C(=O)Nc2ccccc2)CC1)Nc1ccccc1`, the manual score was 0 (inactive).

`CC(C)=CCC(C)(C)CNC(=O)NC1CCCCC1`: the manual score was 0 (inactive).

Take `CC(C)OCCCNC(=O)c1cccc(NC(=O)c2ccccc2)c1`: the manual score is 0 (inactive).

For `CC(C)c1cc(C(F)(F)F)n2nc(C(=O)Nc3ccc4c(c3)OCO4)cc2n1`, the manual score was 0 (inactive).

For the molecule `CCOc1ccc(NC(=O)Nc2cccs2)cc1`, the manual score is 0 (inactive).

As for `O=C(CSc1ccccc1)N(c1ccc(Br)cc1)c1nccs1`, the manual score is 0 (inactive).

Turning to `CC(C)CNC(=S)NC(=O)c1ccccc1Cl`, the manual score is 1 (active).

For the molecule `CCCOc1cccc(-c2cc(-c3n[nH]c(=S)n3CC)c3ccccc3n2)c1`, the manual score was 1 (active).

For the molecule `COCC(C)OC(=O)c1c(N)n(CC(C)C)c2nc3ccccc3nc12` (configuration not stated), the manual score was 0 (inactive).

Source of the values: PubChem BioAssay AID623868 (Vanderbilt High Throughput Screening Facility, 2012).
